Screening results from PubChem.
Hits are enriched below; roughly 3.5% of the tested compounds scored in any of these assays.
Anthrax LF inh2: anthrax lethal factor protease inhibition; 360,000 tested, 0.12% active; multiplex microsphere protease cleavage assay, LF; P15917; AID 588501; inhibition, % at 10 µM
Target sequence (P15917 whole entry, looked up): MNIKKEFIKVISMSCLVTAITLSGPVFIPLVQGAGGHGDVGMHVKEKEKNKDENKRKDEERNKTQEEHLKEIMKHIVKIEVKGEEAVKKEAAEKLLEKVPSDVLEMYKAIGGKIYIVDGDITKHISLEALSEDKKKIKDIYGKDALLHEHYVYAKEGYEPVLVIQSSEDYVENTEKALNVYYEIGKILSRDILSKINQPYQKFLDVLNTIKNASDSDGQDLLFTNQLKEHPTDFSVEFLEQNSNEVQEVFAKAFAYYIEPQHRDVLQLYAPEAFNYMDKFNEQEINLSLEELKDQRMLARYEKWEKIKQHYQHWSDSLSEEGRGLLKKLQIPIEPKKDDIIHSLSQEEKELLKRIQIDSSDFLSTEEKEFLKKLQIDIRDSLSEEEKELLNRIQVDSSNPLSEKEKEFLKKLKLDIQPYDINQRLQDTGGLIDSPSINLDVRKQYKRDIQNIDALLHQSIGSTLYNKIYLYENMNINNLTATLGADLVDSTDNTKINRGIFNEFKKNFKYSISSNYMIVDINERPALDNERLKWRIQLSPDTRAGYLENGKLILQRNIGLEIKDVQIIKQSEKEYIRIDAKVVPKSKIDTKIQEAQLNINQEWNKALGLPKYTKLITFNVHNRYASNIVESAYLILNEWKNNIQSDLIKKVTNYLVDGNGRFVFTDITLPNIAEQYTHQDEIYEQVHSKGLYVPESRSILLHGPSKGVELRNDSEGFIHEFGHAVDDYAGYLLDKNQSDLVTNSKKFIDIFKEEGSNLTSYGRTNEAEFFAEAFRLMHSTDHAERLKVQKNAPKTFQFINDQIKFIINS
BoNT F protease: blocks Botulinum neurotoxin F light chain protease; inhibition, % at 10 µM; Multiplex microsphere protease cleavage assay, flow cytometry; AID 588497; 360,000 tested, 0.22% active; in the data active means inhibition above about 35%, passing the limit was not always enough; inconclusive means no clear call, values can overlap the other calls
BoNT A protease: BoNT A light chain protease inhibition; 360,000 tested, 0.17% active; AID 588499; multiplex microsphere protease substrate cleavage, flow cytometry; inhibition, % at 10 µM
Bead autofluor: flagged as autofluorescent in microsphere protease counterscreen; compound autofluorescence counterscreen, microsphere flow cytometry; hits give high values; fluorescence intensity (concentration not given with the values); 360,000 tested, 3.1% active; AID 624483; in the data active means fluorescence intensity above about 16000; inconclusive means no clear call, values can overlap the other calls
BH1578 lux ind: inducers of Vibrio cholerae quorum light production without autoinducers; activation, % at 18.7 µM; AID 588436; V. cholerae BH1578 lux reporter, luminescence, 6 h; 350,000 tested, 0.16% active; in the data active means activation mostly above about 9.7%, no sharp cut-off; inconclusive means no clear call, values can overlap the other calls; inactive means mostly below about 3.7%
BoNT-A LC CP2: blocks botulinum neurotoxin A light chain protease; multiplex microsphere protease cleavage assay, flow cytometry; inhibition, % at 10 µM; shares compounds with BoNT A protease; 150 tested, 10% active; in the data active means inhibition above about 24%
Anthrax LF CP2: inhibitors of Bacillus anthracis lethal factor protease | shares compounds with BoNT A protease | 150 tested, 7% active | AID 602327 | multiplex microsphere protease cleavage assay | inhibition, % at 10 µM; in the data active means inhibition above about 25%
BoNT-F LC CP2: BoNT/F light chain protease inhibition; inhibition, % at 10 µM; multiplex microsphere protease cleavage assay, flow cytometry; AID 602336; shares compounds with BoNT A protease; 150 tested, 7% active; in the data active means inhibition above about 25%
Large screens that a line does not name were inactive (follow-up assays come after a bar, where shown). Unless noted, no stated cut-off is given here; in the data, active means inhibition above about 30%; inconclusive means no clear call, values can overlap the other calls; inactive means below that.

Cc1cc(=S)cc(C)n1CCO	none
O=[N+]([O-])c1ccccc1Oc1cnc2ccccc2n1	none
c1ccc(CNc2ncn[nH]2)cc1	none
CCc1ccc(CN(C)C(=O)c2ccc3c(c2)OCCO3)cc1	none
NC(=O)C1C(=O)c2ccccc2C1(C[N+](=O)[O-])c1ccccc1 (stereo not drawn)	none
CC(C)N1CCN(C(=O)c2ccc([N+](=O)[O-])cc2)CC1	none (no result: Anthrax LF inh2, BoNT F protease, BoNT A protease, Bead autofluor)
COc1cccc(-c2cc3c(c4c2ccn4C)C2CCC3C2)c1 (stereo not drawn)	none (no result: BH1578 lux ind) | BoNT-A LC CP2 inactive | Anthrax LF CP2 inactive | BoNT-F LC CP2 inactive
COc1ccc(CCN2C(=O)C3C4C=CC(C5CC45)C3C2=O)cc1OC (stereo not drawn)	none
CC1CCN(c2ccc3c(c2)S(=O)(=O)c2cccc(C(=O)NCc4ccc(F)cc4)c2C3=O)CC1	none | BoNT-A LC CP2 inactive | Anthrax LF CP2 inactive | BoNT-F LC CP2 inactive
Cc1[nH]c2ccc(CNS(=O)(=O)c3ccc(S(=O)(=O)N4CCOCC4)cc3)cc2c1C	none | BoNT-A LC CP2 inactive | Anthrax LF CP2 inactive | BoNT-F LC CP2 inactive
COc1ccccc1NC(=O)NC(=O)c1ccccc1	BoNT F protease inconclusive
COc1ccc(-c2cc3c(c4c2ccn4C)C2CCC3C2)cc1 (stereo not drawn)	none (no result: BH1578 lux ind) | BoNT-A LC CP2 inactive | Anthrax LF CP2 inactive | BoNT-F LC CP2 inactive
Cn1ccc2c(-c3ccc(C(=O)O)cc3)cc3c(c21)C1CCC3C1 (stereo not drawn)	none (no result: BH1578 lux ind) | BoNT-A LC CP2 inactive | Anthrax LF CP2 inactive | BoNT-F LC CP2 inactive
CC(C)(C)C(=O)OCc1cn(-c2ccccc2)nn1	none
Cn1c(=O)c2c(-c3ccccc3)n(-c3cc([N+](=O)[O-])ccc3O)cc2n(C)c1=O	none
N#CCSc1ncccc1-c1nc2ccccc2[nH]1	none
COc1ccccc1N1CCN(c2ccc3c(c2)S(=O)(=O)c2cccc(C(=O)NCC4CC4)c2C3=O)CC1	none | BoNT-A LC CP2 inactive | Anthrax LF CP2 inactive | BoNT-F LC CP2 inactive
COc1ccc(C(=O)c2ccccc2C(=O)c2ccccc2)cc1	none
COc1cccc(C(=O)OCC(=O)c2c[nH]c3ccccc23)c1O	none | BoNT-A LC CP2 inactive | Anthrax LF CP2 inactive | BoNT-F LC CP2 37
Cn1ccc2c(-c3ccccc3F)cc3c(c21)C1CCC3C1 (stereo not drawn)	none (no result: BH1578 lux ind) | BoNT-A LC CP2 inactive | Anthrax LF CP2 inactive | BoNT-F LC CP2 inactive
CC(=O)Nc1cc2c(cc1NC(=O)Cn1nc(-c3ccc(F)cc3)ccc1=O)OCCO2	none
COc1ccccc1-c1cc2c(c3c1ccn3C)C1CCC2C1 (stereo not drawn)	Anthrax LF inh2 30 (no result: BH1578 lux ind) | BoNT-A LC CP2 inactive | Anthrax LF CP2 inactive | BoNT-F LC CP2 inactive
Cn1ccc2c(-c3ccc(C(C)(C)C)cc3)cc3c(c21)C1CCC3C1 (stereo not drawn)	none (no result: BH1578 lux ind) | BoNT-A LC CP2 inactive | Anthrax LF CP2 inactive | BoNT-F LC CP2 inactive
O=C(CSc1ccc(Cl)cc1)Nc1ccc(-c2nc3ccccc3[nH]2)cc1	none
CC1CCN(c2ccc3c(c2)S(=O)(=O)c2cccc(C(=O)NC4CCCCC4)c2C3=O)CC1	none | BoNT-A LC CP2 inactive | Anthrax LF CP2 inactive | BoNT-F LC CP2 inactive
O=C(CCC(=O)N1CCN(c2ccccc2F)CC1)N1CCN(c2ccc(F)cc2)CC1	none
Oc1ccc(Oc2ccc3c(C(F)(F)F)cc(C(F)(F)F)nc3n2)cc1	none
Cn1c(=O)oc2cc(S(=O)(=O)NCCC(=O)N3CCN(c4ccccc4)CC3)ccc21	none
O=C(NCc1cc(C(F)(F)F)ccc1Cl)c1cccc2c1C(=O)c1ccc(N3CCC(Cc4ccccc4)CC3)cc1S2(=O)=O	none | BoNT-A LC CP2 inactive | Anthrax LF CP2 inactive | BoNT-F LC CP2 inactive
Cc1cccc2c1NC1(CCCC1)CC2C (stereo not drawn)	BoNT F protease active | BoNT-A LC CP2 inactive | Anthrax LF CP2 inactive | BoNT-F LC CP2 active
Cc1nc2ccc(NC(=O)[C@@H](NC(=O)c3c(F)cccc3F)C(C)C)cc2s1	Anthrax LF inh2 40 | BoNT-A LC CP2 inactive | Anthrax LF CP2 inactive | BoNT-F LC CP2 30
COc1ccc(/C=C/C(=O)NCc2c(C)nn(C)c2C)cc1COc1ccc(Br)cc1	none
